Assay outcomes: PubChem BioAssay, National Center for Advancing Translational Sciences (NCATS)
The list is not random: actives were taken first. Their share in the collection is about 5.2%.
Tau fibril FP – qHTS for Inhibitors of Tau Fibril Formation, Fluorescence Polarization; Microtubule-associated protein tau (Homo sapiens), P10636; K18 P301L tau heparin fibrillization, Alexa594 FP, 6 h; Potency, µM (series often up to 57.7 µM), inactives show at the highest dose activity, negative = inhibition, usual class: inhibitors; actives 0.39% (n = 280,000); further: potency means the concentration at half of the fitted maximal effect; nearly all actives have a fitted effect of over 55% in size
Target sequence (P10636 561-689 P618L limits assumed): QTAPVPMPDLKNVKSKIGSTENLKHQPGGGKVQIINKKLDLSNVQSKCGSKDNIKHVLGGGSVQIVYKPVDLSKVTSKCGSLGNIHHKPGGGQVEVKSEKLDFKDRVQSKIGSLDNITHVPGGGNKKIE
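Recombinant K18 P301L […], labeled with Alexa 594 at 0.24 uM over 15 uM unlabeled; heparin inducer 20 uM final; 37 C, 6 hr; FP endpoint.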
FBPA coupling cs – qHTS Assay for Inhibitors of Fructose-1,6-bisphosphate Aldolase from Giardia Lamblia: Coupling assay counterscreen; coupling enzyme system counterscreen, AmpLite Red fluorescence; activity change, negative = inhibition, % at 58.2 µM, hits read low; actives 0.67% (n = 290,000); in the data active means activity change below about -30%
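Counterscreen lacking aldolase: glyceraldehyde-3-phosphate coupling-enzyme reagent preincubated 10 min at RT with compound (at 57.5 uM final), then substrate/coupling system with AmpLite Red added; fluorescence read at 525/598 nm after 20 min RT.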
Tau fluor cs – Counterscreen qHTS for Inhibitors of Tau Fibril Formation, Fluorescence Polarization; tau K18 P301L Alexa594 fluorescence, heparin fibrillization; Potency, µM (doses to about 57.7 µM), without a hit: at the top dose activity change, negative = decrease; actives 0.93% (n = 280,000); AID 1463, 2008; further: potency means the concentration at half of the fitted maximal effect; nearly all actives have a fitted effect of over 55% in size
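Human K18 P301L tau (15 uM unlabeled plus 0.24 uM Alexa 594-labeled, final) in 100 mM sodium acetate pH 7 was mixed with compound and 20 uM heparin and incubated 6 hr at 37 C.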
Tau ThT inhib – qHTS for Inhibitors of Tau Fibril Formation, Thioflavin T Binding. Microtubule-associated protein tau (Homo sapiens), P10636. recombinant tau K18 P301L (four-repeat tau fragment), heparin-induced fibrillization, ThT fluorescence. Potency, µM (doses to about 57.4 µM), for the others: top-dose activity, negative = inhibition, usual class: inhibitors. actives 2.1% (n = 270,000); further: potency means the concentration at half of the fitted maximal effect; nearly all actives have a fitted effect of over 55% in size
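Recombinant human tau K18 fragment […] carrying P301L, 15 uM unlabeled plus 0.24 uM Alexa 594-labeled, was fibrillized with 20 uM heparin in 100 mM sodium acetate pH 7 for 6 hr at 37 C; 30 uM ThT fluorescence read after 1 hr.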
Sfp PPTase inh – qHTS Assay for Inhibitors of Bacillus subtilis Sfp phosphopantetheinyl transferase (PPTase) | Potency, µM, inactives show largest response in the series, negative = inhibition, actives largely listed as inhibitors | actives 3.5% (n = 310,000) | Biochemical Sfp PPTase activity, qHTS | 4'-phosphopantetheinyl transferase ffp (Bacillus subtilis), Q9F4F7;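 further: the enzyme is Sfp with the accession as filed and its product quenches rhodamine fluorescence; potency means the concentration at half of the fitted maximal effect; 0% = enzyme reaction without inhibitor and -100% = no enzyme wells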
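Compounds were incubated with enzyme (final 15 nM) for 15 min at room temperature before substrate addition started the reaction. Fluorescence at 525 nm excitation, 598 nm emission was recorded immediately and after 30 minutes.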
An asterisk follows results filed as active; ? = inconclusive; · = not tested or not shown; [ ] = another dose, or the depositor's remark. Unless noted, the call rests on the fitted dose curve; in most records, active means well fitted curve in the direction sought with a large enough effect; inconclusive means small, poorly fitted or top-dose-only effect, or another doubt; inactive means no such curve, though single readings can be large; an effect the other way counts as inactive or inconclusive. Unless noted, on the % scale 0 is the no-effect control and ±100 the full control effect.

SMILES	Tau fibril FP	FBPA coupling cs	Tau fluor cs	Tau ThT inhib	Sfp PPTase inh
C=C1C(c2ccc(C)cc2)=CCc2cc(C)cc(C)c21	4.1%	3.6	-11.6%	?	-10.9%
COc1cccc(-n2sc3c(c2=S)-c2cc(OC)ccc2NC3(C)C)c1	12.3%	0.3	12.6µM*[quencher]	-19.1%	26.1%
c1cc2c3c(cccc3c1)NC1(CCCCCC1)N2	9.5%	-10.8	?	?	8.8%
O=C1N=C(O)CN1/N=C\c1ccc(-c2ccc([N+](=O)[O-])cc2)o1	2.5%	1.3	-10.5%	14.1µM*	-3.4%
COc1cccc(-c2cc(C(=O)Nc3ccc4c(c3)OCCO4)c3ccccc3n2)c1	?	-5.6	?	2.4%	5.2%
O=C(NCc1cccs1)c1cccc(Nc2nc3ccc(Br)cc3[nH]2)c1	?	1.5	7.94µM*[quencher]	?	?
CCc1ccc(O)c(N=Cc2ccccc2O)c1	-5.6%	-0.1	-22.3%	?	-26.1%
O=[N+]([O-])c1ccccc1CN1CCN(c2ncccn2)CC1	·	0.5	·	·	-13.6%
CC(=O)NC1=C(N(C)C2CCS(=O)(=O)C2)C(=O)c2ccccc2C1=O (stereo not drawn)	?	-70.5*	-22.4%	25.1µM*	-8.7%
COC(=O)c1c(NC(=O)Cn2nc(C(F)F)cc2C(F)F)sc(C)c1C	7.1%	0.3	-11.2%	4.7%	56.2µM*
COc1ccc(-c2[nH]c(-c3ccc4c(c3)OCO4)nc2-c2ccccc2)cc1	9.3%	-5.1	14.1µM*[quencher]	?	8.5%
CC(C)COc1ccc(C(=O)Nc2cccc(-c3nc4ccccc4[nH]3)c2)cc1	20µM*	·	7.94µM*[quencher]	?	·
COC(=O)C1=C(O)/C(=C\c2ccc(CNC(=O)C(=O)Nc3ccc(C)c(C)c3)o2)N=C1C	-0.5%	-0.9	?	?	?
CCC(=O)N(C1=C(NC)C(=O)c2ccccc2C1=O)C(C)C	8.2%	-41.1*	0.0%	-7.2%	13.4%
Cc1ccc(O)c(N=Cc2cc(Cc3ccccc3)cc([N+](=O)[O-])c2O)c1	?	-10.9	?	8.91µM*	8.91µM*
CCCN1Cc2cccc(C(=O)Nc3cccc(C(=O)OCC)c3)c2C1=O	-7.6%	·	-16.8%	-0.9%	·
CCOC(=O)N1CCN(CCC(=O)c2ccc(Br)cc2)CC1	·	3.6	·	·	50.1µM*
O=C1/C(=C/c2cccnc2)SC(=S)N1N1CCOCC1	-6.5%	4.5	-12.4%	?	-24.7%
CC1=C(C#N)c2nc(N)c(C#N)c(C)c2/C1=C\c1ccc(OCC(=O)O)c(Cl)c1	?	-12.4	?	15.8µM*	?
Nc1c(C(=O)NCc2ccco2)c2nc3ccccc3nc2n1CCc1ccc(F)cc1	?	-34.0*	?	?	25.1µM*
Cc1ccc(C(=O)OCC(=O)Nc2ccccc2Sc2ccccc2)cc1C	-3.2%	-4.8	-13.2%	-14.3%	-8.8%
O=C(O)c1ccccc1NS(=O)(=O)c1ccc(NNC(=S)Nc2ccc(OC(F)F)cc2)c([N+](=O)[O-])c1	25.1µM*	14.4	10µM*[quencher]	7.08µM*	?
Cc1cc(SCC(=O)Nc2nsc(-c3ccc(C(C)(C)C)cc3)n2)nc2ccccc12	-3.1%	·	-13.2%	-13.1%	·
COc1ccc2cc(C(=O)N/N=C/c3sc4ccccc4c3O)ccc2c1	-5.6%	-1.7	7.94µM*[quencher]	1.26µM*	10.2%
CCn1c(SCC(=O)N2CCN(c3ccccc3)CC2)nc2c(c1=O)SC(C)C2 (stereo not drawn)	-2.5%	-1.7	7.2%	4.2%	13.8%
SMILES	Tau fibril FP	FBPA coupling cs	Tau fluor cs	Tau ThT inhib	Sfp PPTase inh
CCOc1ccc(-c2nc(SCC(=O)Nc3ccc4c(c3)OCCO4)c(-c3ccc(F)cc3)[nH]2)cc1	-14.0%	·	14.1µM*[quencher]	-9.9%	·
Oc1ccc2ccccc2c1/C=N/Nc1ccccc1	?	-26.3	11.2µM*[quencher]	17.8µM*	-13.7%
CCN=C1S/C(=C/c2ccc(-c3ccc(F)cc3)o2)C(=O)N1CC	·	-0.3	·	·	56.2µM*
CCOC(=O)C1=C(c2ccccc2)Nc2ncnn2C1c1ccc(C(=O)O)cc1 (stereo not drawn)	-3.4%	1.9	-10.6%	-7.5%	9.7%
CCOc1ccc(OCC)c(Nc2ccc3cc(S(=O)(=O)N4CCCC4)ccc3n2)c1	?	·	?	-5.8%	·
CCC(=O)N1CCc2cc(S(=O)(=O)NCCC(=O)NCc3ccc(C)cc3)ccc21	-9.8%	·	-10.2%	-4.8%	·
COC(=O)c1ccccc1NC(=O)Cn1cc(S(=O)(=O)Cc2ccccc2F)c2ccccc21	-1.2%	·	-1.2%	10.5%	·
Cc1c(Cc2ccc3c(c2)OCO3)sc(NC(=O)C2CC2)c1C(N)=O	?	-1.2	?	·	20µM*
CSC(=NC#N)N1CCN(c2ccc([N+](=O)[O-])cc2)CC1	0.1%	0.8	-21.0%	2µM*	-9.9%
N#Cc1ccc2c(c1)C[C@]1(c3ccsc3)Oc3c(c(=O)oc4ccccc34)C2O1	·	-2.0	·	·	-16.0%
CN(C)c1ccc(N=Cc2nc(-c3ccccc3)oc2OC(=O)c2ccccc2)cc1	-8.3%	-0.6	-3.9%	?	4.6%
Cc1ccc(CN(Cc2ccccc2)C(=S)NCC(=O)NCc2cccnc2)o1	3.8%	-0.7	-1.0%	-5.5%	25.1µM*
Cc1cccc(-n2cnc3c(c2=O)c2nc4ccccc4nc2n3Cc2ccco2)c1	?	-1.1	-21.0%	?	3.55µM*
COc1cc(/C=C2\CC/C(=C\c3ccc(OCCO)c(OC)c3)C2=O)ccc1OCCO	?	-1.2	-26.5%	14.1µM*	-16.3%
COc1ccc(OC)c(NC(=O)c2nnn(CC(=O)Nc3ccc(C(C)C)cc3)c2N)c1	-13.2%	·	14.1µM*[quencher]	?	·
CCOC(=O)c1cc(C#N)c(SCC(=O)Nc2ccc(C(C)=O)cc2)[nH]c1=O	-7.1%	-2.7	-19.1%	?	-1.6%
Cn1c(SCC(=O)N2CCCCCC2)nnc1-c1ccco1	·	-0.8	·	·	7.6%
COc1ccc(OCCCCn2c(C3CC(=O)N(c4cccc(Cl)c4)C3)nc3ccccc32)cc1 (stereo not drawn)	4.2%	·	-18.5%	?	·
COc1cc2nc(NCCc3cccc(C)c3)n3nc(-c4ccccc4)nc3c2cc1OC	-6.0%	·	-8.5%	17.4%	·
OC[C@@H]1[C@@H](c2ccc(Cl)cc2)C(c2ccccc2)=NN1c1ccccc1	7.3%[81.3 µM]	-7.3	10µM*[quencher]	?	12.6%
COc1ccc(CNC(=O)C2CCCN(Cc3nc(-c4cccc(C)c4)oc3C)C2)cc1 (stereo not drawn)	5.3%	-1.9	-6.9%	-9.4%	56.2µM*
